Test results taken from PubChem BioAssay (NCI).
“And” between values parts separate entries of the source, which are not always exact repeats. Equal values may be shown once. The panel holds about 79,000 compounds, 15% with a hit somewhere; the sample as a whole holds those more often. The source made the active and inactive calls. Cut-off read from the data, not from the text of the source: active = growth inhibition above about 70%; inactive = the rest.

How the values were obtained:
[1] = NCI Yeast Anticancer Drug Screen. Data for the rad50 strain (AID 155);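 note: 0% = growth of vehicle-only cultures of the same strain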; settings: S. cerevisiae rad50 strain growth inhibition, hits give high values
How it was run: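 Cells are treated with compound, grown, and their growth is then scored against vehicle-only cultures of the same repair-deficient yeast strain.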

[2] = NCI Yeast Anticancer Drug Screen. Data for the mec2-1 strain (AID 157); settings: S. cerevisiae mec2-1 strain, hits give high values
How it was run: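 Test agents were screened against the mec2-1 yeast strain, with defined DNA repair or cell cycle alteration. Growth was scored as inhibition against vehicle-only controls.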

[3] = NCI Yeast Anticancer Drug Screen. Data for the sgs1 mgt1 strain (AID 161);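 note: 0% = growth of cultures given vehicle only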; settings: S. cerevisiae sgs1 mgt1 strain, hits give high values
How it was run: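 Mutant yeast exposed to compound; growth scored against vehicle-only wells.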

[4] = NCI Yeast Anticancer Drug Screen. Data for the cln2 rad14 strain (AID 165);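 note: 0% = growth equal to vehicle treated cultures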; settings: S. cerevisiae cln2 rad14 strain, hits give high values
How it was run: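 Growth of compound-exposed yeast (cln2 rad14 genotype) measured and expressed as inhibition relative to vehicle.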

[5] = NCI Yeast Anticancer Drug Screen. Data for the bub3 strain (AID 167); settings: S. cerevisiae bub3 mutant strain, hits give high values
How it was run: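 Part of a panel of yeast mutants defective in DNA damage repair or cell cycle regulation. Each strain is grown with compound, and inhibition is calculated relative to solvent-treated cultures.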

[6] = NCI Yeast Anticancer Drug Screen. Data for the mlh1 rad18 strain (AID 175); settings: S. cerevisiae mlh1 rad18 strain growth inhibition, hits give high values
How it was run: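 In this whole-cell yeast screen, a strain with altered DNA damage repair is challenged with compound, and its growth is measured against matched vehicle-treated controls.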

[7] = at 5.0 µM (retest, dose inferred, filed as 0.5)
[8] = at 50.0 µM (retest, dose inferred, filed as 5.0)

Measured: growth inhibition

O=C(O)c1cc2ccccc2c(=O)[nH]1
inactive: [1]; at 50.0 µM -2.25% and 29.4% | [2]; at 50.0 µM 4.55% and 10.8% | [3]; at 50.0 µM -6.9% and 21.9% | [4]; at 50.0 µM 0.8% and 12.2% | [5]; at 50.0 µM 0.9% and 4.45% | [6]; at 50.0 µM 2.4% and -6.55%

CN(C)CC1CCCC1=O (configuration not stated)
inactive: [1]; at 50.0 µM 7.15% and 1.25% | [2]; at 50.0 µM -0.95% and -7.1% | [3]; at 50.0 µM 5.8% and -22.7% | [4]; at 50.0 µM 1.75% and 8.6% | [5]; at 50.0 µM -0.75% and 8.25%

C1CCC(CCCc2nn[nH]n2)CC1
active: [5]; [8] 78%
inactive: [1]; [7] 20% | [1]; [8] 53% | [2]; [7] -1% | [2]; [8] 64% | [3]; [7] -2% | [3]; [8] 51% | [4]; [7] 1% | [4]; [8] 44% | [5]; [7] 1% | [6]; [7] 13% | [6]; [8] 61%

CNc1ncnc2nc(C)[nH]c12
inactive: [1]; [7] 0% | [1]; [8] 20% | [3]; [7] 0% | [3]; [8] 16% | [4]; [7] 2% | [4]; [8] -4% | [5]; [7] 1% | [5]; [8] 2% | [6]; [7] -13% | [6]; [8] 16%

CC(=O)OCC(OC(C)=O)C(OC(C)=O)C(OC(C)=O)C(COC(=O)c1ccccc1)OC(=O)c1ccccc1 (configuration not stated)
inactive: [1]; at 50.0 µM 4.35% and 18.9% | [2]; at 50.0 µM -3.75% and 5.75% | [3]; at 50.0 µM -10.6% and -4.1% | [4]; at 50.0 µM -21.1% and 3.7% | [5]; at 50.0 µM 4.35% and -0.35% | [6]; at 50.0 µM 2.15% and 10.3%

CC1C2c3ccccc3C(c3ccccc32)C1CO (configuration not stated)
inactive: [1]; [7] 11% | [2]; [7] 1% | [2]; [8] 61% | [3]; [7] 6% | [4]; [7] 4% | [5]; [7] -4% | [6]; [7] -44%
active: [1]; [8] 88% | [3]; [8] 77% | [4]; [8] 71% | [5]; [8] 74% | [6]; [8] 80%

N#C/C(=N\O)C(N)=O
inactive: [1]; [7] 19% | [2]; [7] -3% | [3]; [7] 2% | [4]; [7] -1% | [5]; [7] 3% | [6]; [7] 26%
active: [1]; [8] 87% | [2]; [8] 93% | [3]; [8] 83% | [4]; [8] 75% | [5]; [8] 86% | [6]; [8] 86%

CCCCNC(=O)C(C)O (configuration not stated)
inactive: [1]; [7] 5% | [1]; [8] 23% | [2]; [7] 0% | [2]; [8] 3% | [3]; [7] 0% | [3]; [8] 4% | [4]; [7] 5% | [4]; [8] 0% | [5]; [7] 1% | [5]; [8] -2% | [6]; [7] 3% | [6]; [8] 8%

CN(C)CC(O)c1cc2ccccc2c2ccccc12 (configuration not stated)
inactive: [1]; at 50.0 µM 3.3% and -1.9% | [2]; at 50.0 µM 22.6% and -10.7% | [3]; at 50.0 µM 3.4% and -2.3% | [4]; at 50.0 µM -8.8% and -32.2% | [5]; at 50.0 µM 18.4% and -5.5% | [6]; at 50.0 µM 8.65% and -14.2%

CC(C)CNC(=O)C(C)O (configuration not stated)
active: [1]; [8] 88%
inactive: [1]; [7] 13% | [2]; [7] 2% | [2]; [8] 18% | [3]; [7] 4% | [3]; [8] 40% | [4]; [7] 2% | [4]; [8] 14% | [5]; [7] 0% | [5]; [8] 7% | [6]; [7] 12% | [6]; [8] 40%

Nc1cccc2c1-c1ccccc1C2=O
active: [1]; [8] 89%
inactive: [1]; [7] 15% | [2]; [7] 1% | [2]; [8] 18% | [3]; [7] 4% | [3]; [8] 47% | [4]; [7] -1% | [4]; [8] -7% | [5]; [7] 1% | [5]; [8] 15% | [6]; [7] -35% | [6]; [8] 29%

CC(=O)Nc1nc(-c2ccccc2)cs1
inactive: [1]; [7] 1% | [1]; [8] 23% | [2]; [7] -4% | [2]; [8] 4% | [3]; [7] -2% | [3]; [8] 23% | [4]; [7] 7% | [4]; [8] -5% | [5]; [7] -1% | [5]; [8] 6% | [6]; [7] -11% | [6]; [8] 2%

COc1cccc(NC(=O)c2c(SC)n[nH]c2N)c1
inactive: [1]; [7] 26% | [2]; [7] 38% | [3]; [7] 35% | [5]; [7] 43% | [6]; [7] 11%
active: [1]; [8] 99% | [2]; [8] 98% | [3]; [8] 99% | [5]; [8] 99% | [6]; [8] 91%

CCCC(=O)c1ccc([N+](=O)[O-])o1
active: [1]; [8] 98% | [2]; [8] 99% | [3]; [8] 99% | [4]; [8] 98% | [5]; [8] 100% | [6]; [8] 98%
inactive: [1]; [7] 13% | [2]; [7] 7% | [3]; [7] 15% | [4]; [7] 4% | [5]; [7] 16% | [6]; [7] 1%

OCCNC(c1ccc(Cl)cc1)C(O)c1ccc(Cl)cc1 (configuration not stated)
active: [3]; [8] 77%
inactive: [1]; [7] 5% | [1]; [8] 62% | [3]; [7] 0% | [4]; [7] 11% | [4]; [8] 8% | [5]; [7] 6% | [5]; [8] 55% | [6]; [7] -4% | [6]; [8] 59%

O=C(NC(=O)c1cn(C2OC(CO)C(O)C2O)c(=O)[nH]c1=O)OCc1ccccc1 (configuration not stated)
inactive: [1]; at 50.0 µM -3.55% and -14.8% | [2]; at 50.0 µM -4.8% and 23.7% | [3]; at 50.0 µM -25.6% and -8.85% | [4]; at 50.0 µM 11.1% and 20.3% | [5]; at 50.0 µM -19.6% and -17.8% | [6]; at 50.0 µM -19.6% and 0.55%

O=C(O)CSc1nc2ccccc2s1
inactive: [1]; at 50.0 µM -8.8% and -6.9% | [2]; at 50.0 µM 1.7% and -9.8% | [3]; at 50.0 µM -0.85% and -11.6% | [4]; at 50.0 µM -28.8% and -12% | [5]; at 50.0 µM 9.45% and -33.6% | [6]; at 50.0 µM -12.7% and -48%

CC1=NN(c2ccc([N+](=O)[O-])cc2)C(=O)C1[N+](=O)[O-] (configuration not stated) (tested in a mixture with another compound)
inactive: [1]; at 50.0 µM 20.1% and 26.6% | [2]; at 50.0 µM 1.95% and 2.9% | [3]; at 50.0 µM 12.3% and 34.4% | [4]; at 50.0 µM 14.8% and 13.1% | [5]; at 50.0 µM -1.75% and -1.25% | [6]; at 50.0 µM 3.35% and 12.8%
